“And” between values parts separate entries of the source, which are not always exact repeats. Identical values can stand only once. Among all 410,000 compounds or so, about 18,000 (4.4%) were called active. Another 7% or so got no clear call; they are omitted. Cut-off read from the data, not from the text of the source: active = activity change below about -60%; inconclusive = no clear call, values can overlap the other calls; inactive = above about -39%. Many of the other results were omitted from the sample, so actives are more common in it than they were. The source holds several records for some structures; these can differ, active in one and inactive in another.
Assay: qHTS Assay for inhibitors of the human cytomegalovirus (HCMV)
Settings: HFF cells, HCMV-luciferase reporter, 72 h; at 57.5 µM; stronger effect = lower value
Method in brief: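 After 16 h attachment at 37C, HFF cells received test compound and HCMV-luciferase (1 PFU/cell); reporter luminescence read 72 h later, data normalized against buffer-only and known inhibitor Salinomycin.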
% is set by controls: 0 for no effect and ±100 for the full control effect.

Row | SMILES | activity change, negative = inhibition
1 | CSCCC(c1nnnn1C(C)(C)C)N1CCC(n2c(=O)[nH]c3ccccc32)CC1 (stereo not drawn) | -37.7% (inactive)
2 | Cc1cccc2cc3c(N)c(C(=O)N4CCCc5ccccc54)sc3nc12 | -66.1% (active)
3 | Cc1nc(-c2nnc(SCC(=O)Nc3cc(C(F)(F)F)cc(C(F)(F)F)c3)n2C)cs1 | 18.5% (inactive)
4 | O=C(Nc1ccccc1N1CCCCC1)c1ccc2nccnc2c1 | -62.2% (active)
5 | O=C(/C=C/c1c(F)cccc1Cl)Nc1nn[nH]n1 | -8.32% (inactive)
6 | O=C(NCc1ccccc1Cl)C1=Cc2cc(Br)ccc2OC1 | -3.65% (inactive)
7 | CCc1ccc(S(=O)(=O)n2ccnc2)cc1 | -4.04% (inactive)
8 | C[C@]12CC[C@H](O)C[C@H]1CC[C@@H]1C2CC[C@]2(C)[C@@H](C3=CC(=O)OC3)[C@@H](O)C[C@]12O (stereo partly drawn) | -99.6% (active)
9 | Cn1cnc2c1c(=O)n(Cc1c(Cl)cccc1Cl)c(=O)n2C | -6.74% (inactive)
10 | CN(C)C(CNC(=O)c1cc(Br)c(Br)s1)c1ccco1 (stereo not drawn) | -67.9% (active)
11 | Cc1c(Cl)cccc1NC(=O)CCS(=O)(=O)c1ccc2c(c1)oc(=O)n2C | -4.78% (inactive)
12 | COc1ccc(CNC(=O)c2cc3cccc(OC)c3oc2=O)cc1 | -88.7% (active)
13 | Cn1cc(/C=C/c2nc3ccccc3c(=O)n2-c2ccccc2)c2ccccc21 | 31.9% (inactive)
14 | COCCNC(=O)c1ccc(-n2c(SCc3cccnc3)nc3ccccc3c2=O)cc1 | -38.3% (inactive)
15 | Cc1cccc(-n2ccnc2SCC(=O)Nc2cc(C(F)(F)F)ccc2Cl)c1 | -18.2% (inactive)
16 | CCOC(=O)CNC(=O)N1Cc2cc(N3CCCCC3)ccc2-n2nncc2C1 | -62.1% (active)
17 | CCCCCCCC(=O)NC(Nc1ccccc1OC)C(Cl)(Cl)Cl (stereo not drawn) | -23.2% (inactive)
18 | Cn1cnc2c1c(=O)n(Cc1ccccc1C#N)c(=O)n2C | -66.7% (active)
19 | COc1ccccc1N1CCN(S(=O)(=O)CCNC(=O)COc2ccc(F)cc2)CC1 | 65.8% (inactive)
20 | CC(=O)Nc1ccc(S(=O)(=O)NC2(C(F)(F)F)C(=O)NC(C)=C2C#N)cc1 (stereo not drawn) | -29.9% (inactive)
21 | Cc1ccc(S(=O)(=O)N2CCc3cc(C(=O)Nc4ccc(Cl)cc4C)ccc32)cc1 | 0.154% (inactive)
22 | Cc1oc2ncnc(N3CCCCC3)c2c1C(=O)N1CCN(c2cccc(Cl)c2)CC1 | 2.67% (inactive)
23 | COC(=O)c1cc(NC(=O)c2nn(C)c(=O)c3ccccc23)cc(C(=O)OC)c1 | -10.5% (inactive)
24 | Cc1[nH]c2ccccc2c1/C=C(/C#N)C(=O)NC(C)C | -36.7% (inactive)
25 | Cc1ccc(CNC(=O)C2CCCN2C(=O)NCc2ccccc2)cc1 (stereo not drawn) | 1.11% (inactive)

Row | SMILES | activity change, negative = inhibition
26 | Cc1cc(Cl)c(S(=O)(=O)Nc2ccc3c(c2)OCCO3)cc1OCC(N)=O | -65.5% (active)
27 | CC(=O)c1cccc(NC(=O)c2nc(-c3ccccc3)n(-c3cccc(C)c3)n2)c1 | -18.5% (inactive)
28 | COc1ccc(N2C(=O)CCC(C(=O)N(C)C3CCCCC3)C2c2ccc(OC)c(OC)c2)cc1 (stereo not drawn) | -12.4% (inactive)
29 | CCOC(=O)c1cc2cc(OC)ccc2n1C1CCN(C)CC1 | -32.2% (inactive)
30 | CCCc1cc(=O)[nH]c(SCC(=O)c2c(N)n(CC(C)C)c(=O)n(C)c2=O)n1 | -60.6% (active)
31 | N#C[C@]1(S(=O)(=O)c2ccccc2)C[C@@H]2ON=C(c3cccc(Br)c3)[C@@H]2C1 | -79.5% (active)
32 | Cc1cccc(NC(=S)NCc2ccc3[nH]c4c(c3c2)CCCC4)c1 | -72.9% (active)
33 | CCCN1CCN(CCCNC(=O)Cn2nc(CC)n3c(cc4occc43)c2=O)CC1 | 35.8% (inactive)
34 | CC(C)(O)C#Cc1ncc(C(F)(F)F)cc1Cl | -30.8% (inactive)
35 | C[C@H]1CN([C@@H](C)CO)C(=O)CCCn2cc(nn2)CO[C@@H]1CN(C)S(=O)(=O)c1ccccc1C#N | -5.79% (inactive)
36 | COc1cccc(CNC(=O)CN2C(=O)CCc3cc(S(=O)(=O)N4CCOCC4)ccc32)c1 | 7.53% (inactive)
37 | CC(C)(C)NC(=O)/C(=C/c1cccnc1)NC(=O)c1ccco1 | -61.3% (active)
38 | COc1cc(C2OC(c3cc(OC)c(OC)c(OC)c3)C(C)C2C)cc(OC)c1OC (stereo not drawn) | 54.8% (inactive)
39 | CCCOC1CCCN(C(=O)c2cc(COc3cncc(Cl)c3)on2)C1 (stereo not drawn) | 45.7% (inactive)
40 | CC(C)C(=O)Nc1nc2c(s1)CC(C(C)(C)C)CC2 (stereo not drawn) | 36.6% (inactive)
41 | COc1ccc(N2CCN(c3nc(-c4ccccc4F)nc4ccccc34)CC2)cc1 | -30% (inactive)
42 | COC(=O)c1ccc(C2C(C(=O)Nc3ccccc3)=C(C)Nc3nc4ccccc4n32)cc1 (stereo not drawn) | 1.76% (inactive)
43 | CN1OC[C@@H]2CN(S(=O)(=O)c3cccc(C(F)(F)F)c3)[C@H](c3ccc(-c4cc5ccccc5o4)cc3)C[C@@H]21 | -67.9% (active)
44 | Cc1ccc(Cl)cc1NC(=O)C1CCN(S(C)(=O)=O)CC1 | 22% (inactive)
45 | COc1ccc(OC)c(-c2nc(C(N)=O)c3c(n2)n(-c2ccc4c(c2)OCO4)c(=O)n3C)c1 | 3.83% (inactive)
46 | CCOc1cc(-c2nnc(SCC(=O)NC3CCCC3)nc2-c2ccc(OC)c(OCC)c2)ccc1OC | 24.6% (inactive)
47 | CC(C)C[C@H]1CN([C@@H](Cc2ccccc2)CN2CCC[C@@H]2CN2C(=O)C(=O)NC[C@@H]2Cc2ccc(O)cc2)C(=O)C(=O)N1CCc1ccccc1 | -26.7% (inactive)
48 | Cc1cc(C)cc(NS(=O)(=O)c2ccc(Oc3ncc(C(F)(F)F)cc3Cl)cc2)c1 | -17.1% (inactive)
49 | CCNS(=O)(=O)c1cc(-c2nnc(Nc3cccc(C(F)(F)F)c3)c3ccccc23)ccc1C | 34.1% (inactive)
50 | O=C(Nc1cccc(Cl)c1)C1CCCN(c2cnccn2)C1 (stereo not drawn) | -9.65% (inactive)

Row | SMILES | activity change, negative = inhibition
51 | Cc1cc(Nc2cccc(C(F)(F)F)c2)nc2ccc(NC(=O)c3ccc(=O)[nH]c3)cc12 | -15.4% (inactive)
52 | C=CCSc1nc(N)cc(=O)[nH]1 | -24.3% (inactive)
53 | CCCc1nn2c(=O)cc(COC(=O)c3ccc(NC(=O)COc4ccc(F)cc4)cc3)nc2s1 | -24.2% (inactive)
54 | CC(=O)[C@@]12O[C@@H]1C[C@H]1[C@@H]3CC[C@H]4C[C@@H](O)CC[C@]4(C)[C@H]3CC[C@@]12C | -16% (inactive)
55 | CC(=O)c1ccc(NC(=O)CCc2nc(-c3ccc(C)cc3)no2)cc1 | 2.06% (inactive)
56 | CCOc1ccc(OCC)c(NC(=O)c2cc(C)nc3c2c(C)nn3-c2cccc(Cl)c2C)c1 | 5.03% (inactive)
57 | O=C(NCC(c1ccco1)S(=O)(=O)c1cccs1)c1ccc(F)cc1 (stereo not drawn) | 0% (inactive)
58 | Cc1ccccc1CNC(=O)CCc1cn(Cc2ccccc2C)c2ccccc12 | -37.2% (inactive)
59 | OC(c1ccccc1)(c1ccccc1)C1CCN(CCCOc2ccccc2)CC1 | 2.18% (inactive)
60 | Cc1oc2c(F)c(F)c(F)c(F)c2c1S(=O)(=O)Nc1cccc(C(F)(F)F)c1 | -97.8% (active)
61 | O=C(NCCc1ccc(F)cc1)c1ccc2nccnc2c1 | 104% (inactive)
62 | COCCn1c(C)cc(C(=O)COC(=O)CNC(=O)c2ccco2)c1C | 0% (inactive)
63 | CCOC(=O)[C@]12CCC=C1N(Cc1ccco1)C(=O)[C@H](CC(=O)N1CCSCC1)C2 | -10.1% (inactive)
64 | CSc1ncnc2sc(C)c(C)c12 | -17.9% (inactive)
65 | COc1ccc(-c2noc(-c3ccc(N4CCN(c5ccccc5)CC4)c([N+](=O)[O-])c3)n2)cc1OC | 14.1% (inactive)
66 | COc1ccc(Cn2c(=O)n(-c3ccccc3C)c(=O)c3c4c(sc32)CN(C(C)=O)CC4)cc1 | 3.89% (inactive)
67 | CC(=O)/C(=N\Nc1ccc(Cl)cc1Cl)Sc1cccc2cccnc12 | -103% (active)
68 | Cc1cc2ccccc2n1CCNC(=O)c1ccc(F)cc1 | 0.319% (inactive)
69 | Cc1nn(-c2ccccc2)nc1C(=O)OCC(=O)N1CCCCC1C (stereo not drawn) | 37.5% (inactive)
70 | CC(=O)c1ccccc1NC(=O)COC(=O)C1COc2ccccc2O1 (stereo not drawn) | -15% (inactive)
71 | O=C(Cn1c[n+](CC(=O)c2ccc([N+](=O)[O-])cc2)cn1)c1ccc([N+](=O)[O-])cc1 | -34.4% (inactive) and -92.6% (active)
72 | CCN(C(=O)COC(=O)Cc1c(F)cccc1Cl)c1c(N)n(Cc2ccccc2)c(=O)[nH]c1=O | 2.58% (inactive)
73 | O=C1C(=O)N(c2ccccc2)c2ccccc21 | 43.2% (inactive)

From PubChem BioAssay AID1259415 (National Center for Advancing Translational Sciences (NCATS), 2018)
